HCT116 PTEN-null: suppresses growth of cells with PTEN deletion | HCT116 PTEN-null viability, CellTiter-Glo, 60 h; hits give low values | viability, % at 10 µM | 1.2% of 140,000 active | AID 827;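 active = viability at or below a set limit, 4 SD under the median of all tested compounds, cut at about 3.7% in these data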;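 also: PTEN knockout HCT116 line with beta catenin targeted HCT116 as companion control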
p97 inhibitor: inhibitors of human p97 ATPase; recombinant p97 ATPase, Kinase-Glo ATP luminescence, 3 h; P55072; 0.42% of 220,000 active; inhibition, % at 8 µM; in the data active = inhibition above about 15%;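 also: 0% = DMSO vehicle and 100% = wells lacking enzyme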
ROMK primary: modulates human ROMK potassium channel activity | Tet-inducible ROMK, thallium flux fluorescence; actives lie on both sides | B-score at 10 µM | 2% of 130,000 active | AID 1918;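 active = signal ratio slope over the read window, or its plate-corrected B-score, at least 3 SD from the plate mean, either direction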;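 also: B-score of the F/F0 ratio slope over 7 to 12 s after thallium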
Target sequence (P48048 whole entry, looked up): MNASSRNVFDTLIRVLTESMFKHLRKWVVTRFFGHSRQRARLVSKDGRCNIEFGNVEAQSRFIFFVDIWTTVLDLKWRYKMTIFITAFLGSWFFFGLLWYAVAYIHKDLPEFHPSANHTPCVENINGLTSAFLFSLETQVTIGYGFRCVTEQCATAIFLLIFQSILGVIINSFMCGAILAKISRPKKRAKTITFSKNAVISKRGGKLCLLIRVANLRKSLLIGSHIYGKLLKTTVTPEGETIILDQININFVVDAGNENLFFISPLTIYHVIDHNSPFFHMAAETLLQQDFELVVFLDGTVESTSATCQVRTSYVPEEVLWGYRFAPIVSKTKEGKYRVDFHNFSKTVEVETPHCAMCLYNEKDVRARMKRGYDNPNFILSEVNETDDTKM
Insulin prom inh: TRM-6 insulin promoter activity inhibition; TRM-6 cells (human fetal islet line), insulin promoter-eGFP reporter, imaging; reporter expression induced with tamoxifen; inhibition, % at 2 µM; 0.9% of 130,000 active;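 active = inhibition above the mean plus 3 SD, with well images judged a real hit on visual review, cut at about 60% in these data, passing the limit was not always enough; inconclusive = inhibition over the cutoff but images rejected on review; inactive = inhibition not above the cutoff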
bCat KO growth: beta-catenin-lacking colon tumor cell growth suppression | HCT116 beta-catenin knockout viability, CellTiter-Glo, 60 h; hits give low values | viability, % at 10 µM | 1.5% of 140,000 active | AID 818;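 active = viability at or under a set limit, the compound median less 4 SD, cut at about 6% in these data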;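 also: 0% = Hyamine 1622 control at 20 µM and 100% = untreated cell control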
L major viab: reduces viability of Leishmania major promastigotes; resazurin fluorescence viability; inhibition, % at 10 µM; 9% of 200,000 active; AID 1063; in the data active = inhibition above about 50%;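 also: promastigotes grown with compound for 44 hours at 28 °C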
Lmaj promast 1uM: inhibitors of Leishmania major promastigote growth, repeat at 1 uM; 13% of 1,100 active; AID 1258; L. major promastigote growth, resazurin fluorescence, 48 h; shares compounds with L major viab; inhibition, % at 1 µM;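 active = inhibition above about 50% in both repeat tests, limit read from the data; inconclusive = one repeat under the set limit, the other over it; inactive = both repeats under the set limit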
* marks the source's active call; other numbers are inactive results; ? = inconclusive; . = not tested or not shown. Compounds with a hit are over-represented: about 10% of the library has one in this group of screens.

SMILES	HCT116 PTEN-null	p97 inhibitor	ROMK primary	Insulin prom inh	bCat KO growth	L major viab	Lmaj promast 1uM
CNCCCC12CCC(c3ccccc31)c1ccccc12	31.6	0.5	.	-63.6	46.8	97.5*	0.6
Cc1cc(C)n2nc3nc4c(cc3c2n1)CCCC4	88.3	9.1	-0.619	40.0	92.0	72.4*	-19.9
CCOc1ccc(OCCCC(=O)O)cc1	100.5	3.5	0.299	-11.9	104.8	-3.9	.
COc1ccc(CCNC(=O)C(=O)NCc2ccc(Cl)cc2)cc1OC	.	-0.1	0.0334	-26.7	.	-0.5	.
CC(C)C(NS(=O)(=O)c1cccc2nsnc12)C(=O)Nc1nc2ccc(Cl)cc2s1 (centres undefined)	63.0	-4.2	.	.	51.4	90.1*	-28.7
O=C(Nc1ccc(F)cc1F)N1CCCCC1c1cccnc1 (centres undefined)	104.2	-1.5	0.241	.	97.0	73.2*	9.8
Cc1ccc2[nH]c(=O)c(CN(Cc3cccnc3)Cc3nnnn3CCN3CCOCC3)cc2c1	101.5	7.9	.	-3.2	91.7	-2.3	.
Nc1nc(-c2ccco2)nn1S(=O)(=O)c1ccc(Cl)cc1	.	-5.4	0.443	-40.0	.	-3.7	.
Cc1ccc(CN=C2Nc3ccccc3CS2)cc1	88.6	1.8	.	-46.4	83.2	86.3*	17.5
Cc1cccn2c(=O)c3cc(C(=O)NCCCn4ccnc4)n(C)c3nc12	89.7	4.9	.	.	100.0	33.2	.
COC(=O)CN1C(c2ccc(Cl)cc2)=Nc2ccc(Cl)cc2C1c1ccccc1 (centres undefined)	53.9	1.8	.	.	60.1	64.8*	48.0
CC1=CC(C)C2(COC(c3ccc[n+](C)c3)OC2)C(C)C1 (centres undefined)	.	2.1	-0.957	.	.	99.8*	-1.2
O=S(=O)(c1ccc(Br)s1)n1cccn1	92.3	5.1	.	.	97.3	22.8	.
COC(=O)Cn1nc(-c2ccc(C)cc2)c2ccccc2c1=O	.	-1.5	0.336	11.1	.	1.7	.
CCOc1ccc(Cn2c3ccc(OC)cc3c3nc4ccccc4nc32)cc1	5.9	6.0	0.254	-33.3	14.3	54.1*	-6.4
O=C(/C=C/c1ccc(Cl)cc1)N1CCN(c2c(Cl)cccc2[N+](=O)[O-])CC1	81.9	2.1	0.794	50.0	79.9	20.8	.
CCOC(=O)c1c(C)[nH]c(N=Nc2ccccc2C)c1C	70.2	2.8	-0.281	28.6	72.6	72.0*	-6.1
CCN(CC)c1ccc(-c2nc3cnccn3c2NC2CCCC2)cc1	46.3	-2.6	.	-55.6	48.8	12.1	.
Cc1ccc(N=c2c([N+](=O)[O-])nn(-c3ccc4c(c3)OCCO4)n2O)cc1F	.	6.7	0.493	.	.	23.1	.
COc1cc(/C=C2\C(=O)ON=C2c2ccccc2)cc(Cl)c1O	.	2.4	-15.4*	.	.	50.1*	16.7
Nc1ccc(-c2nc3ccc(-c4nc5ccccc5o4)cc3[nH]2)cc1	32.8	2.5	-0.382	21.4	30.9	75.6*	-27.0
CCCn1nc(C(=O)Oc2ccc3c(C)cc(=O)oc3c2)c2ccccc2c1=O	98.8	-2.2	-0.589	36.7	93.5	-4.4	.
CCOC(=O)Cc1nnc(Nc2ccc(C(=O)NC)cc2)c2ccccc12	.	7.2	.	.	.	.	.
CC(=O)/C(=N/Nc1cccc(C)c1)N1CCOCC1	116.1	1.8	-0.75	-37.8	97.8	63.8*	-7.6
Cc1ccc(NC(=O)/C(C#N)=C/c2cc(C)n(-c3ccc(N4CCOCC4)c([N+](=O)[O-])c3)c2C)c(C)c1	71.7	1.5	.	35.5	75.6	-4.6	.
SMILES	HCT116 PTEN-null	p97 inhibitor	ROMK primary	Insulin prom inh	bCat KO growth	L major viab	Lmaj promast 1uM
CCOC(=O)c1c(NC(=O)CSc2nnc(-c3c[nH]c4ccccc34)n2CCOC)sc2c1CCCC2	28.2	4.5	-2.11	-46.3	37.4	72.2*	-11.0
O=C(O)c1ccc2c3c(ncnc13)-c1ccccc1C2=O	14.6	4.0	.	.	33.1	98.2*	0.1
CC(C)S(=O)(=O)c1cnc(-c2cccnc2)nc1N	.	5.9	-0.662	.	.	.	.
COc1ccc(-n2c(C)cc(C(=O)CSc3nn4c(=O)c(C(C)(C)C)nnc4s3)c2C)cc1	94.2	1.9	0.466	54.5	80.6	64.0*	6.3
CN1CC(c2ccccn2)C2(SC(=S)N(Cc3ccccc3)C2=O)C12C(=O)Nc1ccccc12 (centres undefined)	46.6	-4.8	.	-54.0	51.7	100.2*	14.4
CC(Oc1cc(Cl)ccc1Cl)C(=O)N/N=C\c1ccnn1C (centres undefined)	98.2	-4.7	-1.13	-6.7	100.9	-5.6	.
Cc1ccc2[nH]c3c(=O)n(N)c(=O)[nH]c3c2c1	.	3.6	.	.	.	.	.
COc1cc(C)c(Cl)cc1S(=O)(=O)NCCN1CCOCC1	113.3	-3.3	0.448	13.0	122.3	-2.5	.
CC(C(=O)Nc1sc2c(c1C(=O)NCC1CCCO1)CCC2)N1C(=O)c2ccccc2C1=O (centres undefined)	116.3	3.7	.	.	100.0	-2.2	.
O=C(/C=C/c1ccc([N+](=O)[O-])cc1)N1CCN(S(=O)(=O)c2cccs2)CC1	.	10.5	.	.	.	.	.
O=C(Nc1ccccc1Cl)Oc1ccc(-c2ccccc2)cc1	.	2.4	.	.	.	.	.
Cc1ccc(N2C(=O)C(O)(C(F)(F)F)C3=C2CC(C)(C)CC3=O)cc1 (centres undefined)	85.4	5.3	.	-7.7	90.4	-3.2	.
CCN(CC)S(=O)(=O)c1ccc(C(=O)Nc2cccc(C)c2)cc1	93.7	-0.9	-0.0212	24.3	100.5	10.7	.
CCn1c(SCC(=O)N2CCOCC2)nc2oc3c(Cl)cc(Cl)cc3c(=O)c2c1=O	13.0	2.4	.	.	10.9	72.2*	7.7
O=[N+]([O-])c1c(Nc2ccccc2)ccc2nonc12	101.1	4.1	.	58.3	102.5	-3.1	.
Cc1ccc2c(c1)C1CN(C)CCC1N2C(=S)NC(=O)c1ccc(Br)cc1 (centres undefined)	.	4.1	.	-21.4	.	99.3*	-6.8
CC#CC(=O)N1CCC(CO)(CCc2ccccc2)CC1	.	0.1	-0.0205	.	.	-10.0	.
Cc1ccc(NC(=O)C2CCN(S(=O)(=O)c3c(C)noc3/C=C/c3ccco3)CC2)nc1	56.8	-4.2	-0.497	3.9	60.3	15.9	.
COc1cc(/C=C/C(=O)N2CCN(C)CC2)cc(S(=O)(=O)N2CCc3ccccc32)c1OC	.	5.6	.	.	.	.	.
CCO[C@H]1OC(C(=O)N2CCN(Cc3ccc4c(c3)OCO4)CC2)=C[C@@H](c2cn(C(C)=O)c3ccccc23)[C@@H]1CCCO	.	-3.0	.	.	.	47.2	.
O=[N+]([O-])c1cc(-c2nnc(C34CC5CC(CC(C5)C3)C4)o2)cc([N+](=O)[O-])c1	45.0	3.1	.	.	29.6	99.8*	96.3*
CCCCc1c(C)nn(-c2nnc3c4ccccc4n(C)c3n2)c1C	76.7	-4.3	0.376	-7.7	69.8	87.5*	-27.5
COc1ccc(C(=O)C2CCCN(Cc3cnc(N4CCOCC4)s3)C2)cc1F (centres undefined)	.	0.3	.	.	.	.	.
COc1cc(Cl)ccc1NC(=O)COc1ccccc1C(=O)N1CCN(c2ccc(O)cc2)CC1	71.0	8.1	0.0915	78.6*	83.4	62.8*	4.9
Cc1cc2cc(CCNC(=O)c3cccs3)c(=O)[nH]c2cc1C	77.1	1.1	-1.76	-17.1	40.2	4.7	.
Cc1ccc2nc(/N=C(\N)NC(=O)NC3CCCCC3)nc(C)c2c1	.	4.4	0.744	.	.	.	.
CCN(CC)CCN(C)C1CCC(c2ccccc2)CC1 (centres undefined)	74.0	3.5	-0.679	20.0	68.7	94.2*	75.5*
COc1ccc(C(=O)C(CN2CCOCC2)c2ccccc2)cc1F (centres undefined)	1.3*	1.7	-0.972	71.4*	1.6*	100.5*	85.7*
Cc1ccc(OCC(=O)N2CCCCCC2)c(C)c1	89.2	-3.2	.	-44.1	87.4	1.9	.

Screens (PubChem BioAssay)
